Laboratory results as given in PubChem BioAssay AID485273 (Sanford-Burnham Center for Chemical Genomics, 2010).
In all, about 330,000 compounds went through this assay and about 1,500 (0.45%) were called active. Many of the other results were omitted from the sample, so actives are more common in it than they were. Values without a mark were called inactive. Rule as the data show it: active = inhibition above about 45% (passing the limit was not always enough); inconclusive = no clear call, values can overlap the other calls.

molecular target: Ubiquitin-conjugating enzyme E2 N (Homo sapiens) (UniProt P61088); test: UBC13 polyubiquitin chain formation inhibitors, primary screen, biochemical, TR-FRET, uHTS (AID 485273); conditions: at 20 µM, hits give high values
Sequence (P61088 whole entry, looked up): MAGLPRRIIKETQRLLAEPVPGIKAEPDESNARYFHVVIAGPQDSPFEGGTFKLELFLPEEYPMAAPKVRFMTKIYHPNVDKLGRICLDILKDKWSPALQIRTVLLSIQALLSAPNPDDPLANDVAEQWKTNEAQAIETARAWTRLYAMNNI

Point of comparison: `CCn1c(SCC(=O)NCC2CCCO2)nc2ccccc21` (stereo unspecified), inhibition 5.4%. Against it:
- CC(C)c1ccccc1OCC(O)CN(CC(O)COc1cccc2ccccc12)C(C)C (stereo unspecified) — higher, 10.8%
- Cc1cc(C)cc(OCC(=O)NCc2cc(C)nc3ccccc23)c1 — higher, 7.7%
- CCCCCN(C(=O)CCC(=O)OCC(=O)NCc1ccc(OC)cc1)c1c(N)n(CCCC)c(=O)[nH]c1=O — lower, 2.5%
- CCn1ccnc1CN1CCCC(C(=O)c2ccc3c4c(cccc24)CC3)C1 (stereo unspecified) — higher, 19.1%
- O=C(c1ccccc1)N1CCN(C(=O)c2cc3nc(-c4ccccc4)cc(C(F)(F)F)n3n2)CC1 — lower, 2.2%
- O=C(O)/C(=C/c1cccnc1)NC(=O)c1ccccc1 — higher, 7.7%
- OCCCNc1nccc(-c2cc(Nc3cccc(Cl)c3)ncn2)n1 — higher, 35.7%
- CC(C)C[C@H](CO)Nc1nc(N(C)c2cccc(Cl)c2)c2ncn(C(C)C)c2n1 — higher, 24.1%
- O=C(O)CCn1c(SCc2cc(=O)n3ccccc3n2)nc2ccsc2c1=O — lower, -6.3%
- O=C(Nc1cccnc1Oc1ncnc2cc(Cl)ccc12)c1ccc(F)cc1 — lower, 2.8%
- COc1ccc(N2CCN(CCNC(=O)Nc3cc(Cl)ccc3Cl)CC2)cc1 — higher, 5.5%
- Cc1ccc(NC(=O)c2sc3nc(N)c(C#N)cc3c2N)cc1 — lower, 1%
- CC(=O)c1ccc(NC(=O)c2sc3nc4n(c(=O)c3c2C)CCCCC4)cc1 — lower, -6.8%
- COc1ccc(C=C(C#N)C#N)c(CSc2ccccn2)c1 — lower, 3.1%
- O/N=C(\C[n+]1ccccc1)c1ccc(Br)cc1 — lower, -4.7%
- O=C(Nc1nnc(-c2ccccc2)o1)c1cc(-c2cccs2)nc2ccccc12 — lower, -31.4%
- O=C(NCC(c1cccs1)N1CCOCC1)c1cc(-c2ccccn2)nc2ccccc12 (stereo unspecified) — lower, 1.9%
- COC(=O)c1cc(N2CCNCC2)nc2ccccc12 — higher, 17.5%
- CC(=O)NCCNC(=O)c1cc(-c2cccc3ccccc23)nc2ccccc12 — higher, 8.4%
- COc1cccc(NC(=O)CN(C)C(=O)c2cc(C3CC3)nn2-c2ccccc2)c1 — lower, -2.2%
- CCOCCCNS(=O)(=O)Cc1ccccc1 — lower, -13.7%
- CCOc1ccc(N(CC(=O)NCCc2ccc(OC)cc2)S(C)(=O)=O)cc1 — lower, 3.8%
- Cc1sc2ncnc(N3CCC(C(=O)Nc4ccc(F)cc4Cl)CC3)c2c1C — higher, 17.7%
- Cc1ccc(S(=O)(=O)N(C)c2ccc(OCC(=O)OCC(=O)N(CC#N)c3ccccc3)cc2)cc1 — lower, -0.2%
- CCCc1cc(=O)[nH]c2nnc(SCC(=O)Nc3nnc(SCC)s3)n12 — lower, -15.5%
- NCC(=O)c1cccc2ccc[n+]([O-])c12 — lower, -7.7%
- O=C(NCC(=O)N(Cc1cccs1)C(C(=O)NC1CCCCC1)c1ccco1)c1cccs1 (stereo unspecified) — lower, -5.1%
- Cn1c(SCC(=O)c2ccccc2)ncc(C(=O)Nc2ccc(F)cc2)c1=O — higher, 36.4%
- Cc1ccccc1-n1cc(CNC(=O)C2CCC(=O)N(C3CC3)C2)cn1 (stereo unspecified) — higher, 8.4%
- COc1ccc(-n2nc(C(=O)Nc3cc(OC)c(OC)c(OC)c3)c3ccccc3c2=O)c(OC)c1 — higher, 21.2%
- N#CCc1ccc(NC(=O)c2ccccc2C(=O)Nc2ccc(CC#N)cc2)cc1 — lower, 2.2%
- COCCCNC(=O)Cn1cc(C(=O)C2CC2)c2ccccc21 — higher, 11.8%
- CCCCOCCCNC(=O)c1ccccc1OCC — lower, 1.4%
- CN(C)c1nc(N)nc(Cn2nnc(-c3ccc(C(F)(F)F)cc3)n2)n1 — lower, 4%
- COc1ccccc1-c1sc2ccccc2c1C#CC1(O)CCCCC1 — lower, -2.3%
- COc1ccccc1-c1sc2ccccc2c1-c1ccc(Br)nc1 — higher, 21.7%
- CCCC1C(=O)N2C(N(C)C)=Nc3ccc(C)cc3N2C1=O (stereo unspecified) — lower, -21%
- COc1cccc(OC)c1C(=O)Nc1ccc2c(c1)n(C)c(=O)n2C — lower, 1.6%
- Cc1cc2oc3ccc(NCCC4CCCN4C)cc3c(=O)c2cc1C (stereo unspecified) — higher, 33.1%
- COCCn1c(SCC(=O)Nc2ccccc2F)nc2c(c1=O)SCC2 — lower, -6.9%
- COc1ccc(-n2nnnc2CNC(=O)c2ccc3ccccc3c2)cc1 — lower, -2.4%
- COc1ccc(C2=NN(c3nc4ccccc4s3)C(=O)C2)cc1 — lower, -13.1%
- Cc1c(Cl)cnc(NC(=O)COC(=O)C2CCCC2)c1Cl — lower, 3.7%
- CCCN1CCn2c3c(c4cc(Br)ccc42)CCCC31 (stereo unspecified) — lower, -1.1%
- O=C(CCNS(=O)(=O)c1ccc(Br)cc1)NCC1CCCO1 (stereo unspecified) — lower, 1.5%
- COc1ccccc1C(=O)N1C(CC(=O)Nc2ccccc2C)C(=O)NC2CCCCC21 (stereo unspecified) — lower, -2.3%
- CCCC[C@@H]1CN=C(N)N1CCCC — lower, -4.4%
- CCCC[C@@H]1CN=C(N)N1CCc1cccc(F)c1 — higher, 13.5%

`Cc1cc(C)c(NC(=O)C[N+](C)(C)CC(O)COc2cccc3ccccc23)c(C)c1` (stereo unspecified) was tested, and the inhibition was 45.4% (active).
`CC(C)n1cnc2c(Nc3cccc(Cl)c3)nc(N(CCO)CCCO)nc21` was tested, and the inhibition was 64.8% (active).
In the case of `CC(=O)Nc1ccc(NC(=O)c2sc3nc4c(c(-c5ccc(C)cc5)c3c2N)CCC4)cc1`, the inhibition is reported as 54% (active).
For `CCCCN(C)CCCNC(=O)c1cc(-c2cccs2)nc2ccccc12`, the inhibition was 48.3% (active).
For `COC(=O)c1cc(-c2cccs2)nc2ccccc12`, the inhibition was 45.2% (active).
For `Cc1ccc(NC(=O)c2cnc(SCC(=O)NCC3CCCO3)n(C)c2=O)cc1` (stereo unspecified), the inhibition was 93.1% (active).
With `CCOCCCNC(=O)c1cn(CC(C)C)c(=O)c2c1c1ccccc1n2C` the inhibition was 51.1% (active).
For `COc1ccccc1-c1sc2ccccc2c1-c1ccc(C(C)=O)cc1`, the inhibition was 47.4% (active).
For `COc1cccc2sc3cc(NCC[C@@H]4CCCN4C)ccc3c(=O)c12`, the inhibition was 45.1% (active).
In the case of `COc1ccc(-n2nnnc2-c2nc3ccccc3s2)cc1`, the inhibition is reported as 53.4% (active).
In the case of `OC(CNCC1CCCO1)Cn1c2ccc(Br)cc2c2cc(Br)ccc21` (stereo unspecified), the inhibition is reported as 57.5% (active).
With `CCCC[C@@H]1CN=C(N)N1CCc1cc(C(F)(F)F)cc(C(F)(F)F)c1` the inhibition was 66.9% (active).
